# From PubChem BioAssay (EPA / NIEHS)
# Active and inactive are the calls of the source. How the source made its calls: active means hit-call score of the fitted dose curve at least 0.9, where 1 is the maximum; inactive means score below 0.9.
# Assay: ATG_CMV_CIS: Attagene CIS-FACTORIAL HepG2 Assay for human CMV (Internal Marker) (AID 2282928);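 further: endpoint acts as a background internal control marker rather than a target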
# Settings: HepG2 CMV promoter reporter, transcription factor profiling; actives raise or lower the signal
# Protocol: ATG_CIS is a cell-based, multiplexed-readout assay that uses HepG2, a human liver cell line, with measurements taken at 24 hours after chemical dosing in a 24-well plate.ATG_CMV_CIS is one of 52 assay component(s) measured or calculated from the ATG_CIS assay. It is designed to make measurements of mRNA induction, a form of inducible reporter, as detected with fluorescence intensity signals by Reverse transcription polymerase chain reaction (RT-PCR) and Capillary electrophoresis technology.Data from the assay component ATG_CMV_CIS was analyzed into 1 assay endpoint. This assay endpoint, ATG_CMV_CIS, was analyzed with bidirectional fitting relative to DMSO as the negative control and baseline of activity. Using a type of inducible reporter, measures of mRNA for gain or loss-of-signal activity can be used to understand the background control at the transcription factor-level as they relate to the gene . Furthermore, this assay endpoint can be referred to as a secondary readout, because this assay has produced multiple assay endpoints where this one serves a background control function. To generalize the intended target to other relatable targets, this assay endpoint is annotated to the background measurement intended target family, where the subfamily is internal marker.
# Human liver HepG2 cells are transiently transfected with multiple reporter transcription units (MRTUs) in 6-well plates using FuGene 6 reagent (Roche; 3 ml FuGene/1 mg DNA). The MRTU constructs are regulated by a cis-regulating element (promoter). […] A major difference between the CIS and TRANS system is that in CIS activities of endogenous TFs are measured, whereas the TRANS assay evaluates changes in activities of exogenous, chimeric NR-Gal4 proteins. […] At the end of 24 hour incubation, total RNA was isolated using TriZol reagent (Invitrogen). The isolated RNA is then reverse-transcribed using oligo(dT) primer and Mo-MLV reverse transcriptase (Invitrogen) with DNAse I (Ambion) treatment for 30 min. The one-tenth of the produced cDNA was amplified by PCR using Taq DNA polymerase (Invitrogen) and two reporter sequence-specific primers. The PCR products were fluorescently labeled by primer extension with 6-arboxyfluorescein (6-FAM) 5'-labeled reporter sequence-specific primer (2 min at 95 C, 20 s at 68 C and 10 min at 72 C) and these products were digested with 5U of HpaI (New England Biolabs) for 2h at 37 C. The fragments were purified using Qiaquick PCR columns (Qiagen), analyzed on an ABI 3130xL genetic analyzer (Applied Biosystems) with peak positions identified by using a set of X-rhodamine (ROX)-labeled MapMarker1000 molecular weight standards (BioVentures). The raw capillary electrophoresis data was processed using Attagraph software (Attagene).
Structure (SMILES),outcome,AC50
CC1CCCCC1,inactive,–
CCC(=O)OC(C)c1ccccc1 (stereo not given),inactive,–
CO[Si](C)(CCC(F)(F)C(F)(F)C(F)(F)C(F)(F)C(F)(F)C(F)(F)F)OC,inactive,–
CN(C(=O)C(F)(F)C(F)(F)C(F)(F)F)[Si](C)(C)C,inactive,–
OCCCCl,inactive,–
CCC(Cc1c(I)cc(I)c(N)c1I)C(=O)O (stereo not given),–,62.6 µM (active)
CCCCCCCC/C=C\CCCCCCCC(=O)N(C)CC(=O)O,inactive,–
OCC(F)(F)C(F)(F)C(F)(F)CO,inactive,–
O=S(=O)(O)c1ccc(Cl)cc1,inactive,–
O=C1c2c(O)ccc(Nc3ccc(CCO)cc3)c2C(=O)c2c([N+](=O)[O-])ccc(O)c21,–,12 µM (active)
NC(=O)C(F)(F)C(F)(F)C(F)(F)C(F)F,inactive,–
CC(C)C(=O)OCc1ccccc1,inactive,–
CCOCN(C(=O)CS(=O)(=O)O)c1c(C)cccc1CC,inactive,–
O=C=Nc1cccc2c(N=C=O)cccc12,inactive,–
C=CC(=O)OCC(F)(F)C(F)(F)C(F)(F)COC(=O)C=C,–,31.6 µM (active)
Brc1ccccn1,inactive,–
Cc1cc(O)c(C(C)(C)C)cc1C(C)(C)C,–,9.14 µM (active)
COCCOCCC[Si](C)(O[Si](C)(C)C)O[Si](C)(C)C,inactive,–
CCN(CC)c1ccc2c(c1)Oc1cc(N(CC)CC)ccc1C21OC(=O)c2ccccc21,inactive,–
N#Cc1ccccc1O,inactive,–

Structure (SMILES),outcome,AC50
CCn1c2ccccc2c2ccccc21,–,57.4 µM (active)
Cc1cc(=O)[nH]c(C(C)C)n1,inactive,–
Cc1ccc(S(=O)(=O)C(I)I)cc1,inactive,–
CCOCOCC,inactive,–
O=C(O)C(F)(F)OC(F)(F)C(F)(F)OC(F)(F)C(F)(F)OC(F)(F)F,–,66.5 µM (active)
OCC(F)(F)C(F)(F)C(F)(F)C(F)(F)C(F)(F)C(F)(F)C(F)(F)C(F)(F)CO,inactive,–
CC(C)CCCC(C)CCO (stereo not given),inactive,–
Nc1cc([N+](=O)[O-])cc(Cl)c1O,inactive,–
O=c1cccc[nH]1,inactive,–
O=C(F)C1(F)C(F)(F)C(F)(F)C(F)(F)C(F)(F)C1(F)F,inactive,–
C=C(C)C(=O)OCC(F)(F)C(F)(F)C(F)(F)C(F)F,inactive,–
O=S(=O)(O)CCC(F)(F)C(F)(F)C(F)(F)C(F)(F)F,inactive,–
Oc1ccc(C2(c3ccc(O)c(C4CCCCC4)c3)CCCCC2)cc1C1CCCCC1,–,8.9 µM (active)
F[Si-2](F)(F)(F)(F)F,inactive,–
Cc1ccc([N+](=O)[O-])c(C)c1,inactive,–
FC(F)(F)C(F)(F)C(F)(F)C(F)(F)C(F)(F)C(F)(F)C(F)(F)CCI,inactive,–
CCCCOC(=O)C(C)O (stereo not given),inactive,–
C[Si](Cl)(Cl)CCC(F)(F)C(F)(F)C(F)(F)C(F)(F)C(F)(F)C(F)(F)F,inactive,–
C=CC(=O)OCC(F)(F)C(F)(F)C(F)(F)C(F)(F)C(F)(F)C(F)(F)C(F)(F)C(F)F,inactive,–
O=C1C=CC(=O)N1c1ccc(Cc2ccc(N3C(=O)C=CC3=O)cc2)cc1,inactive,–
